Screening results: PubChem BioAssay, National Center for Advancing Translational Sciences (NCATS)
Only some compounds are listed: those with a hit (about 19% of all), similar ones and a draw of the others.
uPA generation = inhibitors of cell surface uPA generation | 0.31% of 330,000 active | Potency, µM (titrated, usually from 38.3 µM), without a hit: at the highest dose activity change, negative = inhibition, usual class: inhibitors | AID 540303 | cell surface uPA generation assay, qHTS; active = well fitted inhibition curve with a large enough effect; inconclusive = small, poorly fitted or top-dose-only effect; inactive = no such curve, though single readings can be large or run the other way; tested in mouse RAW 264.7 cells; note: potency is the fitted concentration of half-maximal effect; nearly all actives have a fitted effect of over 55% in size
TDP1 cell noCPT = qHTS for Inhibitors of human tyrosyl-DNA phosphodiesterase 1 (TDP1): qHTS in cells in absence of CPT. DT40 Tdp1-/- hTDP1 cells, no CPT, ATP luminescence, 48 h. Potency, µM (titrated, usually from 46.2 µM), without a hit: top-dose activity change, negative = growth inhibition, usual class: inhibitors. AID 686978, 2013. 15% of 420,000 active; note: potency is the fitted concentration of half-maximal effect; nearly all actives have a fitted effect of over 55% in size
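DT40 Tdp1-/-;hTDP1 cells, no CPT (DMSO vehicle only), 400 cells/well; compounds pin-transferred; ≥48 hr, 37 °C; CellTiter-Glo 30 min RT dark, luminescence read.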
DT40 TDP1 CPT = DT40-hTDP1 cell growth loss with CPT; AID 686979; chicken DT40 Tdp1-/-;hTDP1 cells + 20 nM CPT, ATP luminescence, 48 h; 12% of 420,000 active; Potency, µM (titrated, usually from 46.2 µM), for the others: at the highest dose activity change, negative = growth inhibition, usual class: inhibitors; note: potency is the fitted concentration of half-maximal effect; nearly all actives have a fitted effect of over 55% in size
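Chicken DT40 Tdp1-/- cells stably complemented with human TDP1 were seeded at 400 cells/well in medium containing 20 nM camptothecin, exposed to pin-transferred compounds, and grown at 37 °C for at least 48 hr. Viability was read as ATP luminescence.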
HT1080NT lethal = kills 2HG-producing HT-1080-NT fibrosarcoma cells; HT-1080-NT fibrosarcoma viability, CellTiter-Glo ATP luminescence, 48 h; Potency, µM (series often up to 46.1 µM), for inactives: top-dose activity, negative = less viability, hits mostly cytotoxic; 1.6% of 360,000 active; AID 686970;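 note: NT is the 2HG producing partner of a matched IDH1 knockdown line; potency is the fitted concentration of half-maximal effect; 0% = DMSO-treated cells and -100% = media-only wells without cells; nearly all actives have a fitted effect of over 55% in size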
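Compounds were tested in concentration-response format on HT-1080-NT cells for 48 hours at 37 degrees C. Cell viability came from CellTiter-Glo luminescence; curves were classified by r2, response magnitude and activity.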
IL-1B inflam inh = inflammasome signaling inhibition, IL-1 beta readout | THP-1 LPS/ATP IL-1B secretion, AlphaLISA, 16 h; active compounds read low | activity change, % at 57.5 µM | 4.7% of 360,000 active | AID 743279; in the data active = activity change below about -50%; inconclusive = mostly about -30% to -49%
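THP-1 cells pretreated 1 hr with compounds (up to 57.5 uM final), then stimulated with LPS (250 ng/mL final) plus ATP (1.25 mM final); secreted IL-1B measured by AlphaLISA after 16 hr, decreased signal indicating inhibition.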
HT1080 IDH1KD tx = HT-1080 IDH1 knockdown cell toxicity (counter line); AID 686971; 2% of 360,000 active; HT-1080 IDH1 knockdown viability, ATP luminescence, 48 h; Potency, µM (titrated, usually from 46.1 µM), without a hit: top-dose activity, negative = toxicity, hits mostly cytotoxic;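 note: potency is the fitted concentration of half-maximal effect; 0% = DMSO wells and -100% = cell-free medium wells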
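Knockdown cells (IDH1KD HT-1080) received compounds 2 h after plating at 750 cells/well and were kept 48 h at 37 °C in 5% FBS RPMI. A CellTiter-Glo luminescence read gave % activity for curve fitting.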
* = called active by the depositor; ? = inconclusive; . = no result given. Unless noted, calls come from the whole dose curve; as a rule, active = well fitted curve in the direction sought with a large enough effect; inconclusive = small, poorly fitted or top-dose-only effect, or another doubt; inactive = no such curve, though single readings can be large; an effect the other way counts as inactive or inconclusive. Unless noted, % is set by controls: 0 for no effect and ±100 for the full control effect.

SMILES | uPA generation | TDP1 cell noCPT | DT40 TDP1 CPT | HT1080NT lethal | IL-1B inflam inh | HT1080 IDH1KD tx
Cc1cc(N2CCOCC2)nc(SCC(=O)c2ccccc2)n1 | 4.0% | -18.0% | -12.1% | 4.1% | 13.2 | 8.2%
CCC(=O)NCCc1sc2nc(-c3ccc(OC)cc3)nn2c1C | . | ? | -24.6% | . | . | .
COc1ccc(NC(=O)C(Cc2ccccc2)NS(=O)(=O)c2ccc3c(c2)oc(=O)n3C)c(OC)c1 (configuration not stated) | . | -19.9% | -8.7% | . | . | .
Cc1cc(NC(=S)NC(=O)C2CC2)ccc1Br | 5.9% | ? | ? | -10.6% | 24.0 | -8.1%
Cc1cc(C)cc(NC(=O)Nc2ccccc2N2CCCCC2)c1 | 2.3% | 16.4µM* | ? | -2.1% | -74.0* | -14.5%
COc1cccc(C(=O)NC2CCN(CC(=O)Nc3cccc(C)c3C)CC2)c1 | ? | ? | -16.8% | 4.5% | -17.5 | 2.9%
COc1ccc(CCNC(=O)c2ccc(CSc3ccc(Cl)cc3)o2)cc1OC | . | 13.2µM* | 13.2µM* | ? | . | ?
Cc1cccc(C)c1NC(=O)C(NC(=O)CN1C(=O)c2ccccc2C1=O)c1ccccc1 (configuration not stated) | -11.5% | -13.2% | 25.7% | 0.0% | -5.9 | 10.7%
O=C(NCC(c1ccc(F)cc1)N1CCOCC1)c1ccc([N+](=O)[O-])o1 (configuration not stated) | -16.0% | 25.9µM* | 20.6µM* | ? | . | ?
CCOC(=O)CC1c2cc(OCC)c(OCC)cc2CCN1C(=O)Nc1cccc(Cl)c1 (configuration not stated) | . | 16.4µM* | ? | . | . | .
Cc1cccc2c(=O)cc(CSc3ccccc3NC(=O)c3cccc(F)c3)[nH]c12 | . | ? | -28.3% | . | . | .
CC1CC(C)CN(CC(=O)c2c[nH]c3ccccc23)C1 (configuration not stated) | 2.3% | 23.1µM* | ? | -1.8% | -3.6 | -4.6%
COC(=O)c1ccc(NC(=O)CC2C(=O)N(c3ccc(Cl)cc3)C(=O)N2Cc2cccs2)cc1 (configuration not stated) | . | ? | 23.1µM* | . | . | .
Nc1ccc(S(=O)(=O)c2ccc(NC(=O)c3cccnc3)cc2)cc1 | 1.2% | 2.0% | -28.0% | -6.3% | ? | -3.9%
CC(C)OCCCNC(=O)c1cccc2c1C(=O)c1ccc(Cl)cc1S2(=O)=O | -8.0% | -28.0% | -27.1% | 24.2% | -77.1* | 8.7%
CCCc1[nH]nc2c1C1(CCN(C(=O)OCc3ccccc3)CC1)C(C#N)=C(N)O2 | -2.7% | ? | 20.6µM* | 5.0% | -12.8 | ?
O=C(N/N=C/c1cc(Br)ccc1O)c1cccc(N2CCCC2=O)c1 | -8.6% | 4.61µM* | 1.64µM* | ? | 42.0 | ?
CC(C)C(=O)N1CCN(c2ccccc2NC(=O)c2ccc(Br)o2)CC1 | 1.6% | ? | ? | 2.7% | -17.5 | 0.0%
O=C(NCCO)C(=O)NCC(c1ccc2c(c1)OCO2)N1CCOCC1 (configuration not stated) | . | -3.4% | -3.1% | . | . | .
NC(=O)CC1Nc2cccc3cccc(c23)NC1=O (configuration not stated) | 7.2% | 1.7% | 16.8% | -5.1% | 0.0 | -0.1%
Cc1ccc(S(=O)(=O)N(C)C[C@@H]2Oc3ccc(NC(=O)Nc4cccc5ccccc45)cc3C(=O)N([C@H](C)CO)C[C@H]2C)cc1 | 7.1% | 23.1µM* | ? | 0.6% | 8.7 | 0.9%
O=C1NC(SCCCF)=N/C1=C/c1ccc(-n2cncn2)cc1 | -0.5% | -14.1% | 8.3% | 12.2% | 3.9 | 9.3%
CCOC(=O)c1cc(Cl)c2c(ccc3ccccc32)n1 | . | -15.7% | 0.4% | 8.2% | 5.0 | 8.5%
